The panel holds about 79,000 compounds, 15% with a hit somewhere; the sample as a whole holds those more often. Activity calls are given as the source filed them. Rule as the data show it: active = growth inhibition above about 70%; inactive = the rest.
Assays:
[1] = NCI Yeast Anticancer Drug Screen. Data for the sgs1 strain (AID 173);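 also: 0% = growth of vehicle-only control cultures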; conditions: S. cerevisiae sgs1 mutant, active compounds read high
In short: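 Growth of a yeast strain bearing a defined genetic alteration is measured after compound treatment. Inhibition is expressed relative to vehicle-only controls.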

[2] = NCI Yeast Anticancer Drug Screen. Data for the mlh1 rad18 strain (AID 175); conditions: S. cerevisiae mlh1 rad18 strain growth inhibition, active compounds read high
In short: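 Read-out is yeast growth inhibition, calculated against vehicle-only controls. The compound was applied to a strain engineered with DNA damage repair alterations.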

[3] = NCI Yeast Anticancer Drug Screen. Data for the rad18 strain (AID 177); conditions: S. cerevisiae rad18 mutant growth inhibition, active compounds read high
In short: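 Growth of the mutant yeast strain after compound exposure, normalised to vehicle-only cultures.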

[4] = NCI Yeast Anticancer Drug Screen. Data for the wt1 strain (AID 149);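 also: 0% = growth of vehicle-treated wt1 cultures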; conditions: S. cerevisiae wt1 strain (SPY 50644) growth inhibition, active compounds read high
In short: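 wt1 yeast, compound-treated; % growth inhibition vs vehicle control.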

[5] = NCI Yeast Anticancer Drug Screen. Data for the rad50EPP+ strain (AID 151);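 also: 0% = growth of vehicle-treated control cultures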; conditions: S. cerevisiae rad50 mutant strain, active compounds read high
In short: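 Compounds were applied to the rad50EPP+ yeast strain, which bears a defined DNA repair alteration, and growth inhibition was determined relative to vehicle-treated cultures.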

[6] = NCI Yeast Anticancer Drug Screen. Data for the mgt1 strain (AID 153); conditions: S. cerevisiae mgt1 mutant growth inhibition, active compounds read high
In short: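 Strain: mgt1 yeast, one of a set carrying defined DNA damage repair or cell cycle control alterations. Compound-treated growth compared with vehicle.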

[7] = NCI Yeast Anticancer Drug Screen. Data for the rad50 strain (AID 155);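 also: 0% = growth of vehicle-only cultures of the same strain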; conditions: S. cerevisiae rad50 strain growth inhibition, active compounds read high
In short: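 Genetically altered yeast (DNA repair pathway); compound treatment; growth inhibition vs vehicle ctrl.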

[8] = NCI Yeast Anticancer Drug Screen. Data for the mec2-1 strain (AID 157); conditions: S. cerevisiae mec2-1 strain, active compounds read high
In short: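 Strain: mec2-1 (DNA repair/cell cycle alteration). Compound exposure, then growth measured; inhibition expressed relative to vehicle.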

[9] = NCI Yeast Anticancer Drug Screen. Data for the rad14 strain (AID 159);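 also: 0% = growth of vehicle-treated control cultures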; conditions: S. cerevisiae rad14 strain growth inhibition, active compounds read high
In short: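 Test compounds were applied to a repair-deficient yeast strain. Its growth was then compared with that of cultures given vehicle alone, and inhibition was expressed relative to those controls.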

[10] = NCI Yeast Anticancer Drug Screen. Data for the sgs1 mgt1 strain (AID 161);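 also: 0% = growth of cultures given vehicle only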; conditions: S. cerevisiae sgs1 mgt1 strain, active compounds read high
In short: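 Genetically altered yeast, compound exposure, growth inhibition relative to vehicle.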

[11] = NCI Yeast Anticancer Drug Screen. Data for the CLN2oe strain (AID 163);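 also: 0% = growth of vehicle-only control cultures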; conditions: S. cerevisiae CLN2oe strain, active compounds read high
In short: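 Growth of a genetically modified yeast strain is measured after compound exposure and compared with cultures given vehicle alone.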

[12] = NCI Yeast Anticancer Drug Screen. Data for the cln2 rad14 strain (AID 165);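 also: 0% = growth equal to vehicle treated cultures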; conditions: S. cerevisiae cln2 rad14 strain, active compounds read high
In short: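 Compounds are applied to the cln2 rad14 yeast strain, and growth is then compared with that of vehicle-treated cultures to give inhibition.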

[13] = NCI Yeast Anticancer Drug Screen. Data for the bub3 strain (AID 167); conditions: S. cerevisiae bub3 mutant strain, active compounds read high
In short: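 Yeast carrying a defined mutation is treated with each compound, and growth is compared with that of vehicle-exposed cells to give inhibition.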

[14] = NCI Yeast Anticancer Drug Screen. Data for the wt2 strain (AID 169);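 also: 0% = growth of vehicle-treated yeast cultures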; conditions: S. cerevisiae wt2 strain growth inhibition, active compounds read high
In short: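 This strain belongs to a panel of yeast strains with defined genetic alterations in DNA damage repair or cell cycle control. Compounds are applied, and growth inhibition is measured against vehicle-treated cultures.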

[15] = NCI Yeast Anticancer Drug Screen. Data for the mlh1 strain (AID 171);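 also: 0% = growth of vehicle-treated control cultures of the same strain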; conditions: S. cerevisiae mlh1 strain growth inhibition, active compounds read high
In short: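 Growth of the mutant yeast strain after compound exposure, expressed as inhibition relative to vehicle-only controls.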

[16] = at 5.0 µM (retest, dose inferred, filed as 0.5)
[17] = at 50.0 µM (retest, dose inferred, filed as 5.0)

Measured: growth inhibition

CCOC(=O)/C=C1\CCCn2c1ncc(C(=O)OCC)c2=O
inactive: [1]; at 1.2 µM 3% | [1]; at 3.7 µM 5% | [1]; at 11.0 µM 6% | [1]; at 33.0 µM 24% | [1]; at 100.0 µM 51% | [2]; [16] 8% | [2]; [17] 48% | [3]; at 1.2 µM 1% | [3]; at 3.7 µM 5% | [3]; at 11.0 µM 14% | [3]; at 33.0 µM 30% | [3]; at 100.0 µM 55%
active: [2]; at 50.0 µM 89.8%

CC1=Cc2ccc(C)cc2C(=O)C1=O
active: [4]; at 33.0 µM 99% | [4]; at 100.0 µM 99% | [5]; at 11.0 µM 71% | [5]; at 33.0 µM 95% | [5]; at 100.0 µM 99% | [6]; at 33.0 µM 100% | [6]; at 100.0 µM 99% | [7]; at 33.0 µM 99% | [7]; [17] 99% | [7]; at 50.0 µM 99.1% | [7]; at 100.0 µM 98% | [8]; at 33.0 µM 100% | [8]; [17] 99% | [8]; at 50.0 µM 99.4% | [8]; at 100.0 µM 99% | [9]; at 11.0 µM 79% | [9]; at 33.0 µM 99% | [9]; at 100.0 µM 99% | [10]; [17] 99% | [10]; at 50.0 µM 99.3% | [11]; at 100.0 µM 94% | [12]; [17] 99% | [12]; at 50.0 µM 98.2% | [13]; [17] 99% | [13]; at 50.0 µM 99.3% | [13]; at 100.0 µM 99% | [14]; at 100.0 µM 98% | [15]; at 11.0 µM 71% | [15]; at 33.0 µM 99% | [15]; at 100.0 µM 99% | [1]; at 33.0 µM 99% | [1]; at 100.0 µM 99% | [3]; at 33.0 µM 99% | [3]; at 100.0 µM 98%
inactive: [4]; at 1.2 µM -10% | [4]; at 3.7 µM 8% | [4]; at 11.0 µM 41% | [5]; at 1.2 µM 34% | [5]; at 3.7 µM 54% | [6]; at 1.2 µM 27% | [6]; at 3.7 µM 42% | [6]; at 11.0 µM 60% | [7]; at 1.2 µM 3% | [7]; at 3.7 µM 6% | [7]; [16] 31% | [7]; at 11.0 µM 53% | [8]; at 1.2 µM 2% | [8]; at 3.7 µM 21% | [8]; [16] -7% | [8]; at 11.0 µM 42% | [9]; at 1.2 µM 18% | [9]; at 3.7 µM 31% | [10]; [16] 43% | [11]; at 1.2 µM 2% | [11]; at 3.7 µM 2% | [11]; at 11.0 µM 9% | [11]; at 33.0 µM 18% | [12]; [16] 0% | [13]; at 1.2 µM 0% | [13]; at 3.7 µM -3% | [13]; [16] 36% | [13]; at 11.0 µM 2% | [13]; at 33.0 µM 44% | [14]; at 1.2 µM -7% | [14]; at 3.7 µM -6% | [14]; at 11.0 µM 4% | [14]; at 33.0 µM -1% | [15]; at 1.2 µM 12% | [15]; at 3.7 µM 11% | [1]; at 1.2 µM -1% | [1]; at 3.7 µM 8% | [1]; at 11.0 µM 65% | [3]; at 1.2 µM 25% | [3]; at 3.7 µM 28% | [3]; at 11.0 µM 66%

O=CC(=C(I)I)c1ccccc1
inactive: [4]; at 1.2 µM 15% | [4]; at 3.7 µM 41% | [6]; at 1.2 µM 17% | [6]; at 3.7 µM 50% | [8]; at 1.2 µM 28% | [8]; at 3.7 µM 67% | [8]; [16] 33% | [9]; at 1.2 µM 20% | [9]; at 3.7 µM 38% | [10]; [16] 43% | [11]; at 1.2 µM -1% | [11]; at 3.7 µM -3% | [11]; at 11.0 µM 23% | [12]; [16] 2% | [13]; at 1.2 µM -6% | [13]; at 3.7 µM -4% | [13]; [16] -17% | [13]; at 11.0 µM 27% | [15]; at 1.2 µM 13% | [15]; at 3.7 µM 32% | [1]; at 1.2 µM 56% | [2]; [16] 18% | [3]; at 1.2 µM 50%
active: [4]; at 11.0 µM 88% | [4]; at 33.0 µM 99% | [4]; at 100.0 µM 90% | [5]; at 1.2 µM 91% | [5]; at 3.7 µM 96% | [5]; at 11.0 µM 97% | [5]; at 33.0 µM 98% | [5]; at 100.0 µM 99% | [6]; at 11.0 µM 98% | [6]; at 33.0 µM 99% | [6]; at 100.0 µM 93% | [7]; at 1.2 µM 93% | [7]; at 3.7 µM 95% | [7]; [16] 97% | [7]; at 11.0 µM 97% | [7]; at 33.0 µM 99% | [7]; [17] 100% | [7]; at 50.0 µM 85.7% | [7]; at 100.0 µM 97% | [8]; at 11.0 µM 99% | [8]; at 33.0 µM 99% | [8]; [17] 99% | [8]; at 50.0 µM 88.9% | [8]; at 100.0 µM 97% | [9]; at 11.0 µM 73% | [9]; at 33.0 µM 99% | [9]; at 100.0 µM 86% | [10]; [17] 99% | [10]; at 50.0 µM 90.8% | [11]; at 33.0 µM 98% | [11]; at 100.0 µM 98% | [12]; [17] 100% | [12]; at 50.0 µM 91.5% | [13]; at 33.0 µM 99% | [13]; [17] 100% | [13]; at 50.0 µM 92.2% | [13]; at 100.0 µM 99% | [15]; at 11.0 µM 81% | [15]; at 33.0 µM 97% | [15]; at 100.0 µM 85% | [1]; at 3.7 µM 79% | [1]; at 11.0 µM 99% | [1]; at 33.0 µM 99% | [1]; at 100.0 µM 99% | [2]; [17] 100% | [2]; at 50.0 µM 93.1% | [3]; at 3.7 µM 72% | [3]; at 11.0 µM 96% | [3]; at 33.0 µM 98% | [3]; at 100.0 µM 95%

— PubChem BioAssay (NCI)
